The values that follow come from PubChem BioAssay (Tox21).

Assay [1] is described as follows: qHTS assay to identify small molecule antagonists of the glucocorticoid receptor (GR) signaling pathway - cell viability counter screen (AID 720693). Further: nearly all actives have a fitted effect of over 55% in size. Further: potency means the concentration at half of the fitted maximal effect.
Assay [2] can be described thus: qHTS assay to identify small molecule antagonists of the androgen receptor (AR) signaling pathway - cell viability counter screen (AID 743033; further: nearly all actives have a fitted effect of over 45% in size; further: potency means the concentration at half of the fitted maximal effect).
The target of assay [3] is Androgen receptor (Homo sapiens) (UniProt P10275). As to the kind of experiment: qHTS assay to identify small molecule antagonists of the androgen receptor (AR) signaling pathway using the MDA cell line (AID 743042; further: nearly all actives have a fitted effect of over 55% in size). Summed up:
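Antagonist mode: compounds plus R1881 agonist added to MDA-kb2 AR-luc cells, incubated 16 h at 37C. Luciferase reporter luminescence quantified, with multiplexed CellTiter-Fluor readout for cell viability.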

Assay [4] in a line: qHTS assay to identify small molecule antagonists of the thyroid receptor (TR) signaling pathway (AID 743065). Further: nearly all actives have a fitted effect of over 55% in size. Further: potency means the concentration at half of the fitted maximal effect. Summed up:
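Antagonism measured as loss of luciferase signal in GH3 cells stably carrying a TRE-luciferase reporter, co-treated with compound and T3 (1 nM final) for 23.5 h at 37 C. Viability was read in the same well by CellTiter-Fluor.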

Assay [5] concerns thyroid hormone receptor (rat, GH3 cells). As to the kind of experiment: qHTS assay to identify small molecule agonists of the thyroid receptor (TR) signaling pathway (AID 743066; calls by dose curve).
Assay [6] concerns the target Estrogen receptor (Homo sapiens) (UniProt P03372). As to the kind of experiment: qHTS assay to identify small molecule antagonists of the estrogen receptor alpha (ER-alpha) signaling pathway (AID 743069; active means well fitted curve in the direction sought with a large enough effect in the signal ratio in the repeat runs, not every such curve was filed as active; inconclusive means weak or mixed curves, or effect the other way; inactive means no such curve, though single readings can be large or run the other way; the % refers to the signal ratio; further: potency means the concentration at half of the fitted maximal effect). Summed up: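 Fluorescence intensity from a beta-lactamase FRET substrate served as the read-out. Cells: HEK293 with stably integrated ER-alpha-UAS-bla reporter. Agonist 17beta-estradiol was co-added with compounds; incubation 18 hr at 37C, substrate 2 hr at room temperature.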

A short description of assay [7]: qHTS assay to identify small molecule antagonists of the estrogen receptor alpha (ER-alpha) signaling pathway - cell viability counter screen (AID 743074; calls by dose curve; further: nearly all actives have a fitted effect of over 45% in size; further: potency means the concentration at half of the fitted maximal effect).
In assay [8] the target is Estrogen receptor (Homo sapiens) (UniProt P03372). As to the kind of experiment: qHTS assay to identify small molecule agonists of the estrogen receptor alpha (ER-alpha) signaling pathway (AID 743075; calls by dose curve; further: potency means the concentration at half of the fitted maximal effect). The conditions noted are these: HEK293 ER-alpha-UAS-bla, beta-lactamase FRET ratio, 18 h; activation: at 70.1 µM (top of the series).
Estrogen receptor (Homo sapiens), sequence (P03372 whole entry, looked up): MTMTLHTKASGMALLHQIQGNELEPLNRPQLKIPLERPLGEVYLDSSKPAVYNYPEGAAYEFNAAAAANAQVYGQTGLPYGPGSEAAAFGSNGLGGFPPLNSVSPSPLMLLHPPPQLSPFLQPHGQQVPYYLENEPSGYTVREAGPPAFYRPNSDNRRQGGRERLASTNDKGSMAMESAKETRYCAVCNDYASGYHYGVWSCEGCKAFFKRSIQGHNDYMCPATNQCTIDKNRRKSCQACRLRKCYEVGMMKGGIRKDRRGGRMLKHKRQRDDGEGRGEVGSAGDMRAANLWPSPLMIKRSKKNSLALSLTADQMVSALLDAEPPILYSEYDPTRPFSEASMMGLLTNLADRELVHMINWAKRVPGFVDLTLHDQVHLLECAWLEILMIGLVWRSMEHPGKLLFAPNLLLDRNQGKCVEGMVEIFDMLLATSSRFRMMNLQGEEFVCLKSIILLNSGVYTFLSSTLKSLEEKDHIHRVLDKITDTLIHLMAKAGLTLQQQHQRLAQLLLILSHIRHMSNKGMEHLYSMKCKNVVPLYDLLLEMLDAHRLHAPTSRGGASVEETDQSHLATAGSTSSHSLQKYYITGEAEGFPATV
Assay [9] has the same target. As to the kind of experiment: qHTS assay to identify small molecule agonists of the estrogen receptor alpha (ER-alpha) signaling pathway using the BG1 cell line (AID 743079). Further: nearly all actives have a fitted effect of over 20% in size. Further: potency means the concentration at half of the fitted maximal effect. The conditions noted are these: BG1Luc4E2 cells, ERE-luciferase agonist, 22 h.
Assay [10] is described as follows: qHTS assay to identify small molecule antagonists of the estrogen receptor alpha (ER-alpha) signaling pathway using the BG1 cell line (AID 743080; calls by dose curve;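 further: BG1 cells stimulated with 17beta-estradiol alongside compound; nearly all actives have a fitted effect of over 25% in size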; further: potency means the concentration at half of the fitted maximal effect). Summed up: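 Endogenous full-length ER-alpha in BG1-Luc-4E2 cells drives a stably integrated 4×ERE luciferase gene; compounds were tested against 17beta-estradiol over 21.5 h, with luminescence and multiplexed viability fluorescence recorded.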

The nature of assay [11]: qHTS assay to identify small molecule antagonists of the estrogen receptor alpha (ER-alpha) signaling pathway using the BG1 cell line - cell viability counter screen (AID 743081).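 Further: compound given together with 17beta-estradiol as the ER stimulus; nearly all actives have a fitted effect of over 45% in size.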 Further: potency means the concentration at half of the fitted maximal effect.
The target in the next assay is Aromatase (Homo sapiens) (UniProt P11511). As to the kind of experiment: qHTS assay to identify aromatase inhibitors (AID 743083). Further: nearly all actives have a fitted effect of over 55% in size. Further: potency means the concentration at half of the fitted maximal effect.
Aromatase (Homo sapiens), sequence (P11511 whole entry, looked up): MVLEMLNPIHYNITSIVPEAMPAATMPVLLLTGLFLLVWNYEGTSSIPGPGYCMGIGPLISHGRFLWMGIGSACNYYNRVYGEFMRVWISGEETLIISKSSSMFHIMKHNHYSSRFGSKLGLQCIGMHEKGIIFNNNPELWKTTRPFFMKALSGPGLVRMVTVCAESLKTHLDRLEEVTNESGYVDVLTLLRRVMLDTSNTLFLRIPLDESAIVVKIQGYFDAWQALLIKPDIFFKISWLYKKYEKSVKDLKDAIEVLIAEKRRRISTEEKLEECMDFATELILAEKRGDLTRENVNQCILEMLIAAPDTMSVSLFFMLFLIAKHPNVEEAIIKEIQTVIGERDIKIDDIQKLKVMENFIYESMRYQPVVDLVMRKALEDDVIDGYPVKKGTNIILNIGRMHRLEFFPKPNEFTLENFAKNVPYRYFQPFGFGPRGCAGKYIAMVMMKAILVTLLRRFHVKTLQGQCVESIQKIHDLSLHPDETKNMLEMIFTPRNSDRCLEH
The nature of assay [12]: qHTS assay to identify aromatase inhibitors - cell viability counter screen (AID 743084). Further: potency means the concentration at half of the fitted maximal effect.
Assay [13] is described as follows: qHTS assay for identifying genotoxic compounds that show differential cytotoxicity against isogenic chicken DT40 cell lines with known DNA damage response pathways - Rev3 mutant cell line (AID 743014). Further: nearly all actives have a fitted effect of over 55% in size. Further: potency means the concentration at half of the fitted maximal effect.
Assay [14] in a line: qHTS assay to identify small molecule antagonists of the androgen receptor (AR) signaling pathway using the MDA cell line - cell viability counter screen (AID 743041; further: nearly all actives have a fitted effect of over 45% in size; further: potency means the concentration at half of the fitted maximal effect). The essentials:
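Using the breast carcinoma line MDA-kb2 AR-luc, test chemicals were co-incubated with R1881 for 16 h; CellTiter-Fluor reagent, added at 15.5 h, provided a fluorescence measure of live cells.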

Assay [15] in a line: qHTS assay to identify small molecule antagonists of the thyroid receptor (TR) signaling pathway - cell viability counter screen (AID 743064). Further: nearly all actives have a fitted effect of over 50% in size. Summed up:
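CellTiter-Fluor readout, 30 min at 37 °C/5% CO2, following 23.5 h incubation of GH3.TRE-Luc cells with test compound and 1 nM T3 (final).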

The nature of assay [16]: qHTS assay for identifying genotoxic compounds that show differential cytotoxicity against isogenic chicken DT40 cell lines with known DNA damage response pathways - Rad54/Ku70 mutant cell line (AID 743015). Further: nearly all actives have a fitted effect of over 60% in size. Further: potency means the concentration at half of the fitted maximal effect.

Several values for one entry are separate records, joined by “and”; a condition that tells them apart may be missing. Identical values can stand only once. The source holds several records for some structures; these can differ, active in one and inactive in another. Activity calls are given as the source filed them. Unless noted, the call rests on the fitted dose curve; in most records, active means well fitted curve in the direction sought with a large enough effect in the repeat runs; inconclusive means weak or mixed curves; inactive means no such curve, though single readings can be large; an effect the other way counts as inactive or inconclusive.
On the % scale 0 is the no-effect control and ±100 the full control effect.

Androgen receptor (Homo sapiens), sequence (P10275 whole entry, looked up): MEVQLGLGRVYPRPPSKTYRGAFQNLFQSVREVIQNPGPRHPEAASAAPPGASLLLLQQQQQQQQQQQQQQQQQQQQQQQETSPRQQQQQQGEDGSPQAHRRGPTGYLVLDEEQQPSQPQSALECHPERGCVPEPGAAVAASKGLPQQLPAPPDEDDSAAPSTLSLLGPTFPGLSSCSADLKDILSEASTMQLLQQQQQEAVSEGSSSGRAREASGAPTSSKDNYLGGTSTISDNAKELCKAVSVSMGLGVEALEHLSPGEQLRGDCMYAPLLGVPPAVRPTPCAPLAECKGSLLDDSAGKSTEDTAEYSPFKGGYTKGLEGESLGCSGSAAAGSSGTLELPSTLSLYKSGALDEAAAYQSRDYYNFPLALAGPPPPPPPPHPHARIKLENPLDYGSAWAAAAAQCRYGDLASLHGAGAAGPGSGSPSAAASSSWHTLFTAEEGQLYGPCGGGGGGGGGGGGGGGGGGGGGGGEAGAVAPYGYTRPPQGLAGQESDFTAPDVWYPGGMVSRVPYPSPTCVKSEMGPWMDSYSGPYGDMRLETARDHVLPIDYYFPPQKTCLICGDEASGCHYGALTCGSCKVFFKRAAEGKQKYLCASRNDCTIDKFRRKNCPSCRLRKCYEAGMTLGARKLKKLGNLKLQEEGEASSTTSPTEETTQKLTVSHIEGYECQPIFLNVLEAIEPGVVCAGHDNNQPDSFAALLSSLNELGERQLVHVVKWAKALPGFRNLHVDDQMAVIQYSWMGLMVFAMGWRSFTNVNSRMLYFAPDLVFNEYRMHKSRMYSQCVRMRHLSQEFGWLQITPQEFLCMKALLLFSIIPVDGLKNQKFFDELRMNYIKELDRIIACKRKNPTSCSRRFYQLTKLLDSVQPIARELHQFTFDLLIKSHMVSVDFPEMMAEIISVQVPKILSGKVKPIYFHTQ

In the case of `CCc1oc2ccccc2c1C(=O)c1cc(Br)c(O)c(Br)c1`, the figures for the Potency in assay [1], in assay [4] and in assay [6] were 13.4 µM (active), 26.6 µM (active) and 10.7 µM [inconclusive] (active), respectively. The Potency result in [2], in assay [3], in [5], in [7], in [8] and in assay [10] was “inactive” in each case. Further, the Potency result (in assay [11]; with Aromatase (Homo sapiens); in [12]) was “inactive” throughout. Besides, in [9] (at 70.3 µM (top of the series)), the activation was -23.9% (inactive).
Turning to `CN(C/C=C/C#CC(C)(C)C)Cc1cccc2ccccc12`, the Potency result in [1], in assay [13], in [2], in assay [14], in assay [7] and in assay [11] was “inactive” each time. The Potency entry (with Aromatase (Homo sapiens); in assay [12]) was “inactive” each time.
As to `O=Cc1cc(O)ccc1Br`, the Potency result in [1], in [2], in assay [14], in [5], in assay [6] and in assay [7] was “inactive” throughout. For the same molecule, the Potency entry (in assay [8]; in assay [11]; with Aromatase (Homo sapiens); in assay [12]) was “inactive” in each case. Further, the Potency in [9] was 31.1 µM (active).
Turning to `CCC1OCC(COc2ccc(Oc3ccccc3)cc2)O1` (stereo not given), the Potency result in assay [1], in assay [13], in assay [2], in assay [15], in [7] and in assay [11] was “inactive” in each case. Further, the Potency entry (with Aromatase (Homo sapiens); in assay [12]) was “inactive” each time.
As to `CCOC(=O)/C=C(C)/C=C/C=C(C)/C=C/c1c(C)cc(OC)c(C)c1C`, the Potency entry (in assay [1]; in [2]; in assay [14]; in assay [8]; in assay [11]; in the assay with Aromatase (Homo sapiens)) was “inactive” in each case. For the same molecule, the Potency entry in assay [12] was “inactive”. Besides, the Potency in assay [13] is 2.37 µM (active); in assay [16] it was 6.68 µM (active); in assay [10], 4.22 µM (active).
For the molecule `NC(=NCCCCCCN=C(N)/N=C(\N)Nc1ccc(Cl)cc1)/N=C(\N)Nc1ccc(Cl)cc1`, the Potency is 21.3 µM (active) [middle of 5 runs] in assay [1]; 15.3 µM (active) [middle of 5 runs] in assay [13]; 17.1 µM (active) [middle of 5 runs] in [16]; 6.06 µM (active) [middle of 5 runs] in [4]; 25 µM (active) [middle of 4 runs] in assay [7]; “inactive and 68.2 µM (active)” in [11]. The Potency with Aromatase (Homo sapiens) was 24.1 µM (active) [middle of 4 runs]. Also, the Potency result in [14] and in assay [5] was “inactive” each time.
With `CCN(CCC#N)c1ccc(N=Nc2c(Cl)cc([N+](=O)[O-])cc2Cl)cc1`, the Potency result in assay [1], in assay [5], in assay [6], in assay [7], in assay [8] and in [10] was “inactive” throughout. For the same molecule, the Potency entry in the assay with Aromatase (Homo sapiens) is “inactive”. In addition, the Potency is 10.9 µM (active) in assay [13]; 17.2 µM (active) in assay [16]; 24.3 µM (active) in [4]; 27.3 µM (active) in assay [11]; 24.3 µM (active) in assay [12]. For the same molecule, the activation in [9] (at 70.3 µM (top of the series)) is -0.554% (inactive).
Turning to `CCN(C(=O)N(CC)c1ccccc1)c1ccccc1`, the Potency entry in assay [1], in assay [2], in assay [15], in assay [4], in assay [5] and in assay [7] was “inactive” each time. The Potency entry (in assay [11]; with Aromatase (Homo sapiens); in assay [12]) was “inactive” throughout. In addition, in assay [13], the Potency is 7.7 µM (active).
For `CN(C)c1ccc(C2(c3ccc(N(C)C)cc3)OC(=O)c3cc(N(C)C)ccc32)cc1`, the Potency entry in assay [1], in assay [2], in [14], in assay [3], in assay [15] and in assay [4] was “inactive” in each case. The Potency result (in assay [5]; in [7]; in assay [10]; in [11]; with Aromatase (Homo sapiens); in [12]) was “inactive” each time. For the same molecule, the results for the Potency in assay [16] and in [8] were 15.3 µM (active) and 21.8 µM [inconclusive] (active), respectively. Moreover, the activation in [9] (at 70.3 µM (top of the series)) is -6.04% (inactive).
Turning to `CCCCCCCCOC(=O)c1ccc(O)cc1`, the Potency result in [1], in [2], in assay [14], in assay [5], in assay [7] and in [10] was “inactive” throughout. The Potency entry in assay [11] is “inactive”. The Potency is 60.9 µM (active) in assay [13]; 60.9 µM (active) in [16]; 61.4 µM [inconclusive] (active) and 43.7 µM [activator] (active) in [8]; 7.67 µM (active) and 17.2 µM (active) in assay [9]; 21.6 µM (active) and 54.5 µM (active) with Aromatase (Homo sapiens).
Consider `CC(=O)SC[C@@H](Cc1ccccc1)C(=O)NCC(=O)OCc1ccccc1`, for which the Potency entry in [1], in assay [16], in assay [2], in assay [14], in assay [15] and in [4] was “inactive” each time. For the same molecule, the Potency result (in assay [5]; in [6]; in [7]; in assay [8]; in [10]; in the assay with Aromatase (Homo sapiens)) was “inactive” throughout. Also, in [12], the Potency result is “inactive”. Besides, in [9] (at 32.5 µM (top of the series)), the activation is 3.92% (inactive).
Take `CNc1ccc(O)cc1`: the Potency in [1] is 54.8 µM (active); in [13], 6.1 µM (active); in [16], 10.8 µM (active); in [2], 38.8 µM (active); in [14] it was 61 µM (active); with Aromatase (Homo sapiens), 15.3 µM (active). The Potency in assay [12] is 19.3 µM (active). For the same molecule, the Potency entry in [5] is “inactive”.
Regarding `C/C=C(\C)C(=O)OCc1ccccc1`, the Potency result in assay [1], in [2], in assay [15], in [4], in assay [5] and in [7] was “inactive” each time. For the same molecule, the Potency result (in [11]; with Aromatase (Homo sapiens); in assay [12]) was “inactive” throughout.
